Experimental findings from PubChem BioAssay AID2014 (Sanford-Burnham Center for Chemical Genomics, 2009) are described below.

This test addresses Polyadenylate-binding protein 1 (Homo sapiens) (UniProt P11940). The experiment in a line: PABP poly(A) RNA binding inhibitors, primary screen, biochemical, fluorescence polarization, uHTS (AID 2014).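 Further: calls also rest on retests at 20 µM and on dose response follow-up.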 The note with it: stronger effect = higher value. In general terms: Polarisation of emitted light reports the rotation of a fluorescent probe.

Screen size: about 290,000 compounds; about 3,000 (1%) were called active. How the calls were made is not given here. What follows is part of a selection rich in actives, with near analogues and random picks from the rest.

Polyadenylate-binding protein 1 (Homo sapiens), sequence (P11940 whole entry, looked up): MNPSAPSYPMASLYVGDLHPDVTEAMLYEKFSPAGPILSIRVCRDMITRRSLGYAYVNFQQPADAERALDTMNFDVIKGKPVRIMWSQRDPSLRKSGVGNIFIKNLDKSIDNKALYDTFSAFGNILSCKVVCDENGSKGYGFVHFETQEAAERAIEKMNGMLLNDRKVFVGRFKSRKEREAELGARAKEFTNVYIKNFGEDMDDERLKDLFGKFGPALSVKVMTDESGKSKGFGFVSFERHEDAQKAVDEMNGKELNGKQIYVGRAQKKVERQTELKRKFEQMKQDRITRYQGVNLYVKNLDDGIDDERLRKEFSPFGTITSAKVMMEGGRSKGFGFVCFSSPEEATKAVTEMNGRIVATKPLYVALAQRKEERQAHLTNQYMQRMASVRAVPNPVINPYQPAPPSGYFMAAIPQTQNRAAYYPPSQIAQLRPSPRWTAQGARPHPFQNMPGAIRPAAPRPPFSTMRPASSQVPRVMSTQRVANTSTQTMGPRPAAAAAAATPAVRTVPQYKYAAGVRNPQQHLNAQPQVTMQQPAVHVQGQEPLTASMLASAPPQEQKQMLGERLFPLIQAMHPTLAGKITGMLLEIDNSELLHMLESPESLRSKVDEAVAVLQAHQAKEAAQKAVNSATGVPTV

For `O=C(NCc1ccccc1)C1CCN(C(=O)Cc2ccccc2)CC1`, the inhibition – broadly, the relative decrease from the control value, in per cent – (at 35 µM) was 0% (inactive).
Turning to `Cc1ccnc2nc(C(=O)Nc3nnc(-c4ccccc4)o3)nn12`, the inhibition runs as follows: (at 35 µM) -1.8% (active); (confirmation repeats, at 20 µM) 82.4%.
On to `CC(C)=CCN1CCN(CCCc2ccccc2)CC1CCO` (configuration not stated), for which, under “at 35 µM”, the inhibition is -4.3% (inactive).
`COc1ccc(C(=O)NCCNc2ccc([N+](=O)[O-])cn2)cc1`: under “at 35 µM”, the inhibition is -2.9% (inactive).
Still for that read-out and setting: as for `Cc1ccc(C2SCC(=O)N2c2ccccc2)cc1` (configuration not stated), the figure is -0.7% (inactive); as for `O=Cc1cn(-c2ccccc2)nc1-c1ccccn1`, -6.6% (inactive); as for `C=CCNC(=S)/N=c1/ccccn1Cc1ccccc1`, 12.9% (inactive).
Consider `Cc1cc(C)cc(OCC(=O)NNC(=O)CCN2C(=O)c3ccccc3C2=O)c1`, for which the inhibition is 116% (active) (at 35 µM) and 74.1% (confirmation repeats, at 20 µM).
Take `Cc1ccc(OCC(=O)c2cc(C)n(Cc3ccco3)c2C)c([N+](=O)[O-])n1`: the inhibition reads like this: (at 35 µM) 40.8% (inactive); (confirmation repeats, at 20 µM) 34.4%.
In the case of `O=C(CCCN1C(=O)/C(=C/c2ccco2)SC1=S)Nc1ccccc1`, the inhibition reads like this: (at 35 µM) 17.5% (active); (confirmation repeats, at 20 µM) 52.5%.
`CCOc1cnc(C(=O)NNC(=O)c2ccccc2Br)o1`: the inhibition reads like this: (at 35 µM) 12.8% (active); (confirmation repeats, at 20 µM) 95.2%.
For `CC1CCN(S(=O)(=O)c2ccc3c(c2)n(C)c(=O)n3C)CC1`, the inhibition (at 35 µM) is -1.1% (inactive).
On to `CC1CN(C(=S)Nc2ccc(S(N)(=O)=O)cc2)CC(C)O1` (configuration not stated), for which, under “at 35 µM”, the inhibition is -12.5% (inactive).
Take `O=C(c1ccc(Br)o1)N(c1ccccn1)C1CCCCC1`: the inhibition by setting is: (at 35 µM) -4.7% (active); (confirmation repeats, at 20 µM) 75.2%.
`C=CCn1c(=O)c(C(=O)NCc2ccc3c(c2)OCO3)c(O)c2ccccc21`: the inhibition (at 35 µM) was -7.7% (inactive).
Still for that read-out and setting: as for `Cc1cc(NC(=O)c2ccc(F)cc2)ccc1NC(=O)c1ccco1`, the figure is 1.1% (inactive); as for `Cc1ccc(NC(=O)Cc2nnc(SCC(=O)Nc3nncs3)n2C)cc1`, -10.3% (inactive); as for `Cn1c(=O)n(Cc2ccco2)c(=N)c2c3c(sc21)CCCC3`, 8.4% (inactive).
Still for that read-out and setting: next, `O=C(c1cc(=O)c2ccccc2o1)N1CCN(c2ccccc2)CC1`: 4.7% (inactive).
Regarding `COc1cccc(NC(=O)N2CCC(NC(=O)C(Cc3cccc(C)c3)NC(C)=O)CC2)c1` (configuration not stated), the inhibition (at 35 µM) is 2.7% (inactive).
In the case of `Cc1cc(=O)[nH]c(SCc2cccc(F)c2)n1`, the inhibition (at 35 µM) is -3.3% (inactive).
Turning to `CCOC(=O)/C=c1\s/c(=C\c2ccccc2OC)c(=O)n1CC(=O)N1CCOCC1`, the inhibition (at 35 µM) was 7.9% (inactive).
For `CCOc1ccc(N=Cc2c(O)n(-c3cccc(C)n3)c(=O)c3ccccc23)cc1`, where the note is “at 35 µM”, the inhibition was -1.3% (inactive).
Same read-out and setting: next, `O=C1CC(NNc2ccccc2)C(=O)N1c1cccc(Cl)c1` (configuration not stated): -2.5% (inactive); `Cc1cccc(OCC(O)Cn2c(N3CCCCC3)nc3c2c(=O)[nH]c(=O)n3C)c1` (configuration not stated): -7.3% (inactive).
Turning to `CC(=O)OCc1cc2cc(C)ccc2[nH]c1=O`, the inhibition (at 35 µM) was 9.2% (inactive).
`C/C(=C\c1ccco1)C1Nc2cccc3cccc(c23)N1`: the inhibition (at 35 µM) is 116% (active).
The same measure, in the same setting: as for `COC(=O)c1sccc1NC(=O)c1ccc(Cl)cc1`, the figure is 4.7% (inactive).
Same read-out and setting: as for `CCc1c(-c2ccccc2)nc(N)c(C#N)c1-c1cccs1`, the figure is -4.1% (inactive).
`Cc1ccc(S(=O)(=O)N(CC(=O)NCc2ccco2)c2ccccc2C)cc1`: for the setting “at 35 µM”, the inhibition is 3% (inactive).
Still for that read-out and setting: next, `COc1ccc(N2CCN(C(=S)Nc3ccc(S(N)(=O)=O)cc3)CC2)cc1`: -0.4% (inactive).
In the case of `Cc1cc(C)n(Cc2cnc(N3CCOCC3)s2)n1`, the inhibition runs as follows: (at 35 µM) 55% (active); (confirmation repeats, at 20 µM) 89.9%.
For the compound `O=C1CCCC2=C1C(c1cccs1)CC(=O)N2c1ccc(F)cc1` (configuration not stated), for the setting “at 35 µM”, the inhibition was -1.2% (inactive).
As to `Cc1nc2ccccc2c(=O)n1Cc1ccc([N+](=O)[O-])cc1`, the inhibition (at 35 µM) was -8.9% (inactive).
Still for that read-out and setting: next, `CCOC(=O)c1ccccc1NC(=O)COC(=O)CCC(=O)N1CCOCC1`: -1.1% (inactive).
